# Compound activity (PubChem)
# Rows were chosen to be rich in hits. Some 9% of all compounds tested hit in one or more screens of this group.
# ALDH1A1 inh: qHTS Assay for Inhibitors of Aldehyde Dehydrogenase 1 (ALDH1A1). Aldehyde dehydrogenase 1A1 (Homo sapiens), P00352. Purified ALDH1A1, NADH fluorescence, propionaldehyde substrate. Potency, µM (top dose mostly 75.3 µM), inactives show at the top dose activity, negative = inhibition, actives largely listed as inhibitors. 220,000 tested, 7.3% active;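 also: potency is read from the fitted curve at half-maximal effect; plate controls were no enzyme wells and a reference inhibitor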
# IMPase cell inh: qHTS Assay for Identifying the Cell-Membrane Permeable IMPase Inhibitors; CHO-M1 cells, IP1 accumulation, HTRF TR-FRET ratio; inhibition (IP1 accumulation), % at 46.1 µM; AID 901, 2007; 120,000 tested, under 10 active; Inositol monophosphatase 1 (Rattus norvegicus), P97697; active = well fitted curve in the direction sought with a large enough effect in the signal ratio, not every such curve was filed as active; inconclusive = small, poorly fitted or top-dose-only effect, or a change in a side signal; inactive = no such curve, though single readings can be large or run the other way; the % refers to the signal ratio;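 also: cells stimulated with carbachol in lithium chloride buffer; plate controls were DMSO basal wells for no effect and reference inhibitor wells for full effect; higher means more IMPase inhibition seen as more IP1 and lower FRET ratio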
# Target sequence (P97697 whole entry, looked up): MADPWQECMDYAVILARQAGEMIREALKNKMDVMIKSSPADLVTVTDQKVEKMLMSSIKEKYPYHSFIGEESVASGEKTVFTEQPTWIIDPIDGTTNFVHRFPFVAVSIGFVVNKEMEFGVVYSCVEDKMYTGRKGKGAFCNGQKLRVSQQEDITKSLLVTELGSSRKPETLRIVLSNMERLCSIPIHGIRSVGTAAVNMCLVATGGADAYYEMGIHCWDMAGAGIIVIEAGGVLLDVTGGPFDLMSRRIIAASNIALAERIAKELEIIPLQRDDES
#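 In this qHTS, compounds (final up to 46 uM) act on CHO-M1 cells that are then activated through the M1 receptor with carbachol, in pH 7.4 buffer containing 50 mM LiCl, for 30 min. IP1 accumulation is quantified by the IP-One immunoassay.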
# HPGD block: qHTS Assay for Inhibitors of HPGD (15-Hydroxyprostaglandin Dehydrogenase). 150,000 tested, 4.3% active. AID 894, 2007. Potency, µM, for the others: at the highest dose activity change, negative = inhibition, usual class: inhibitors. purified HPGD, NADH fluorescence kinetic, PGE2 substrate. 15-hydroxyprostaglandin dehydrogenase [NAD(+)] (Homo sapiens), P15428; also: potency is read from the fitted curve at half-maximal effect
# Target sequence (P15428 whole entry, looked up): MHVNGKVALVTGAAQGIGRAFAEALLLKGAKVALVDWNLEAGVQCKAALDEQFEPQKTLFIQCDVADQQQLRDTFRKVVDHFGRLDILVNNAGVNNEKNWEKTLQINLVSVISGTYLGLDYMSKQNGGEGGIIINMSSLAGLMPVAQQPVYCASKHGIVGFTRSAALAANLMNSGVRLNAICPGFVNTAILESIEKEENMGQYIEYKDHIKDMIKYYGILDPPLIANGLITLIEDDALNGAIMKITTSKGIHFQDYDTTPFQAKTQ
#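 NADH formation kinetics: reaction with 30 uM PGE2 and 1 mM NAD+ (final), 20 nM enzyme, Tris-HCl pH 8 with Tween 20, after 15 min compound preincubation at room temperature. Fluorescence change, last versus first of five reads.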
# Starred values were filed as active, the others as inactive; ? = inconclusive; . = no result given; ! = not active in a repeat; [ ] = another dose, or the depositor's remark. Unless noted, calls follow the shape of the dose curve; as a rule, active = well fitted inhibition curve with a large enough effect (not every such curve was filed as active); inconclusive = small, poorly fitted or top-dose-only effect, or another doubt; inactive = no such curve, though single readings can be large or run the other way. Unless noted, % is scaled to controls: 0 for no effect and ±100 for the full control effect.
SMILES,ALDH1A1 inh,IMPase cell inh,HPGD block
COC(=O)COc1ccc(S(=O)(=O)N2CCN(c3ccc(OC)cc3)CC2)cc1,-8.5%,.,.
Cc1cc(NC(=S)Nc2ccccc2)ccc1Br,-1.4%,-14.7,-4.4%
Cc1cccc(-n2c(=S)[nH]c3c(oc4ccccc43)c2=O)c1,?,.,-11.3%
CCOC(=O)N/N=C1/C[C@@H](O)[C@@H](O)[C@@H]2[C@@H]3C(=O)N(C4CCCCC4)C(=O)[C@H]3CC[C@H]12,-5.2%[13.5 µM],.,.
COCc1ccc(O)c2ncccc12,3.0%,-3.4,-11.9%
COc1ccc(N2CCN(Cc3nc4c(c(=O)[nH]c(=O)n4C)n3CC(C)=O)CC2)cc1,-1.9%,-0.7,-16.2%
Cc1ccc(Cl)cc1-c1ccc(C=Nc2ccc(N3CCOCC3)cc2)o1,10µM*,.,?
CC(C)C(C(=O)Nc1ccc(N2CCOCC2)cc1)N1C(=O)c2ccccc2C1=O (centres undefined),1.8%,1.1,.
CCOC(=O)c1ccc2c(c1)nc(SCC(=O)N1CCOCC1)n2CC,6.5%,.,.
CCOC(=O)C1CCCCN1Cc1cccc(OC)c1OC (centres undefined),?,-6.8,6.4%
COC(=O)c1ccc2c(=O)n(CCO)c(=S)[nH]c2c1,-11.0%,2.7,-11.9%
CC(C)C1C(C#N)=C(N)SC(N)=C1C#N,8.91µM*,4.2,?
CC(C)CC(=O)N1CCN(Cc2ccc3c(c2)OCO3)CC1,?,-1.7,-8.4%
O=C1SCC(c2ccccc2)=NN1Cc1ccccc1,?,.,-20.7%
O=C(Nc1nccs1)c1ccc(-c2ccc(Cl)cc2Cl)o1,?,6.1,?
COC(=O)c1c(NC(=S)Nc2cc(OC)c(Cl)cc2OC)sc2c1CCCCC2,6.31µM*,.,?
Oc1ccc(Cn2ccnc2)c2cccnc12,5.5%,.,.
N#Cc1c(NC(=O)Cn2c(=O)oc3ccccc32)oc(-c2ccccc2)c1-c1ccccc1,12.6µM*,6.7,?
Cc1cc(O)c(C=O)c2c1C(=O)Oc1c(C)c(O)c3c(c1O2)C(O)OC3=O (centres undefined),?,.,10µM*
CCCCCCCCC(=O)N/N=C(\C)c1ccco1,4.5%,.,-7.4%
CCOc1ccc(S(=O)(=O)N2CCN(C(=S)NCc3ccccc3)CC2)cc1,-6.2%,.,.
CC(C)(C)C(=O)n1nc(-c2ccccc2)oc1=O,-7.6%,.,?
N#CC(c1ccncc1)(c1ncc(C(F)(F)F)cc1Cl)N1CCOCC1 (centres undefined),0.398µM*,.,.
CCNS(=O)(=O)c1ccc(NC(=O)CC(C)c2ccccc2)cc1 (centres undefined),27.6%,.,.
Cc1ccsc1C(=O)NNC(=O)C1CC=CCC1C(=O)O (centres undefined),1.3%,.,-7.2%
SMILES,ALDH1A1 inh,IMPase cell inh,HPGD block
CCc1ccc(C2CC(c3ccccc3)n3ncnc3N2)cc1 (centres undefined),-9.3%,0.9,-10.7%
CCCOC(=O)c1c(N)sc2c1CCC2,28.2µM*,?,-19.9%
Cc1[nH]n(-c2ccccc2)c(=O)c1N=Nc1ccccc1O,-10.7%,.,.
Cc1ccccc1N=Nc1c(C)[nH]n(-c2ccccc2)c1=O,3.6%,.,.
O=C(Oc1ccccc1)C1O[C@@H]1c1ccccc1 (some centres undefined),-6.5%,.,-5.1%
COc1cccc(C2=CC(c3ccc(N(C)C)cc3)n3ncnc3N2)c1 (centres undefined),10µM*,-1.0,-20.0%
Cc1ccc2cc(C)c(SCC(=O)NCc3ccco3)nc2c1,14.1µM*,.,.
Cc1ccc(S(=O)(=O)/C(C#N)=C/c2c(Oc3ccc(Cl)cc3)nc3c(C)cccn3c2=O)cc1,9.2%,.,-9.6%
Cn1c(/C=N/NC(=O)c2ccccc2)nc2ccccc21,?,-1.9,?
Cc1cccc(N(CC(=O)NCc2ccco2)C(=O)CCC(=O)Nc2nccs2)c1,3.7%,.,.
CCOc1cc(S(=O)(=O)n2nc(C)cc2C)ccc1Br,-7.6%,.,.
CC(C)[C@H](NC(=O)OC(C)(C)C)c1nnc(S(=O)(=O)Cc2c(F)cccc2Cl)o1,0.0%,-2.7,5.01µM*
CCCC(=O)Nc1ccc(S(=O)(=O)N2CCOCC2)cc1,3.16µM*,-2.6,-3.7%
COc1ccc(C(=S)N2CCCC2)cc1,4.6%,-4.1,-27.5%
C/C=C/Cn1c(N2CCCCCC2)nc2c1c(=O)[nH]c(=O)n2C,?,6.5,-17.5%
Cc1n[nH]c(=S)n1/N=C/c1ccc(OCc2ccc(Cl)cc2)cc1,0.4%,7.2,7.94µM*
Cc1ccc(C(=O)N2CCN(c3ccccc3)CC2)cc1C,?,19.9,-10.4%
COCCNC(=S)Nc1ccccc1Cc1ccccc1,0.3%,.,.
Cc1ccc(CSCCNS(=O)(=O)c2ccc(C)cc2)cc1,10µM*,.,-8.4%
Cc1ccc(-c2nnc3cccc(Cl)n23)cc1,-9.6%,.,.
N#Cc1ccc(C(=O)Nc2cc(S(=O)(=O)Nc3ccc(Cl)cc3)ccc2N2CCCCC2)cc1,?,.,3.1%
CCC(C)c1ccccc1NC(=S)Nc1cccnc1 (centres undefined),11.0%,10.2,-15.4%
O=C(NCc1ccco1)c1sc2cc(Cl)ccc2c1Cl,20µM*,?,15.8µM*
CNc1cc(N2CCCCCC2)ccc1[N+](=O)[O-],10µM*,13.2,?
CCOC(=O)C1=C(O)c2ccccc2C(=O)/C1=C\c1ccc(CC)cc1,18.9µM*,9.2,0.891µM*
SMILES,ALDH1A1 inh,IMPase cell inh,HPGD block
O=C(CSc1nnc(-c2ccco2)n1CC1CCCO1)c1ccc(F)cc1 (centres undefined),?,-18.7,-10.4%
CN(C)S(=O)(=O)c1ccc(C(=O)Nc2ccccc2SCCC#N)cc1,15.8µM*,.,.
Cc1ccccc1OCc1nnc(SCC(=O)Nc2ccc3c(c2)oc2ccccc23)n1C,14.1µM*,-1.6,?
CCCCC(O)(CCCC)C(=O)NN(C(=O)OC)c1ccccc1,7.8%,.,-7.5%
O=C(CCc1ccccc1)NNC(=O)c1ccco1,8.3%,7.6,28.2µM*
Cc1cc(/C=C2\SC(=S)N(Cc3ccco3)C2=O)c(C)n1-c1cccnc1,0.282µM*,8.8,-15.4%
O=C(CCC1CCCN(C(=O)C2(c3ccccc3)CC2)C1)N1CCN(c2ccccn2)CC1 (centres undefined),-11.6%,.,.
CCCCSc1nnc(CCCCCNC(=O)OC(C)(C)C)o1,-5.2%,-3.6,-22.7%
CCOC(=O)Nc1sc2c(c1C#N)CCC(C)C2 (centres undefined),?,5.0,-9.2%
CCOc1ccc(C(=O)NCc2cccnc2)cc1[N+](=O)[O-],-1.2%,.,.
CC/C=C\C/C=C\C/C=C\CCCCCCCC(=O)O,10µM*!,-1.0,-3.2%
Cc1csc(SC(C)C(=O)NCC2CCCCC2)n1 (centres undefined),6.1%,.,.
Cc1c(C#N)c(N=CN(C)C)c(C(=O)c2ccc(Br)cc2)n1-c1ccccc1,22.4µM*,7.5,-8.0%
Cc1ccc(/C=N/N2CCN(c3ccccn3)CC2)cc1,7.0%,.,.
CNc1sc(C(=O)c2ccc(F)cc2)c(N)c1-c1nc2ccccc2s1,-7.0%,5.6,?
CN(C)S(=O)(=O)c1ccc(S(=O)(=O)N(CC(=O)Nc2ccccc2)CC2CCCO2)cc1 (centres undefined),?,-13.7,-15.3%
CN(C)C(=S)Nc1ccc2c(c1)OCO2,10µM*,.,.
Cc1ccccc1-c1n[nH]c(=S)n1Cc1ccccc1,-1.0%,.,.
CC1Cc2c(-c3ccccc3)nc3c(c2CO1)CN(CCOc1ccccc1)CC3 (centres undefined),-5.1%[13.5 µM],.,.
